Test results: PubChem BioAssay AID1985 (Southern Research Specialized Biocontainment Screening …, 2009)
The whole screen tested about 2,300 compounds, of which about 1,000 (43%) were called active. The rule behind the calls is not given here. So high a share suggests a set chosen from earlier hits. The list shows a part of the results. Results with a measured potency or affinity are listed apart.

test: modified counter assay using GFP fluorescence, PhoP regulon inhibitor project, dose response (AID 1985); details: S. Typhi, 4 h; series mostly up to 150 µM

| SMILES | outcome |
| --- | --- |
| CCn1nnnc1NCc1cccc(Cl)c1 | inactive |
| O=C(NCCCn1ccnc1)c1cc2c(ccc3ccccc32)o1 | inactive |
| O=C(/C=C/c1ccc(Cl)cc1)NCCCn1ccnc1 | inactive |
| Cc1noc(C)c1S(=O)(=O)N1CCC(Cc2ccccc2)CC1 | inactive |
| CC(C)(C)c1ccc(NC(=O)COc2ccc(-n3ccnc3)cc2)cc1 | inactive |
| Cc1nn(-c2ccccc2)c(C)c1/C=N/n1c(-c2ccc(C(C)(C)C)cc2)n[nH]c1=S | inactive |
| CC1CCCC(NC(=O)COC(=O)CCSc2ccccc2)C1C (configuration not stated) | inactive |
| O=C(Nc1ccccc1)C1=C(O)CC(c2ccc(Cl)cc2)N2CCN=C12 (configuration not stated) | inactive |
| CN(C)CCCN1c2ccccc2CCc2ccc(Cl)cc21 | inactive |
| CNCCC=C1c2ccccc2CCc2ccccc21 | inactive |
| c1cc(N2CCCC2)ccc1C(c1nnnn1C1CCCCC1)N1CCOCC1 (configuration not stated) | inactive |
| O=C(N/N=C/c1ccco1)c1cccc(NC(=O)c2cccc(Cl)c2)c1 | inactive |
| O=C(Nc1ccc2c(c1)OCCO2)C(=S)NCc1ccccc1 | inactive |
| Cc1cc(C)nc(SCC(=O)NCc2ccco2)n1 | inactive |
| Cc1ccccc1Cn1c(=O)n(CCCC(=O)NCc2ccco2)c(=O)c2ccccc21 | inactive |
| CC(C)CN1CCN(Cc2cnc(N3CCOCC3)s2)CC1CCO (configuration not stated) | inactive |
| O=C(Nc1ccc(N2CCOCC2)c(Cl)c1)c1ccc(-n2cnnc2)cc1 | inactive |
| COc1ccc2nc(NC(=O)Nc3ccccc3)sc2c1 | inactive |
| CCOc1ccc(N2CC(C(=O)OCC(=O)NCc3ccccc3)CC2=O)cc1 (configuration not stated) | inactive |
| CC(C)Oc1ccc(N2CC(C(=O)Nc3ccccc3F)CC2=O)cc1 (configuration not stated) | inactive |
| COc1ccc2nc(Nc3ccccc3)sc2c1 | inactive |
| Cc1ccc(C)c(NC(=O)CCC(=O)N/N=C/c2cc([N+](=O)[O-])ccc2O)c1 | inactive |
| O=[N+]([O-])c1ccc2oc(C3CCCCC3)nc2c1 | inactive |
| CC(=O)Cc1nsc(NC(=O)c2csc3c2CCCC3)n1 | inactive |

| SMILES | outcome |
| --- | --- |
| Oc1ccccc1-c1cc(C(F)(F)C(F)F)[nH]n1 | inactive |
| CN1C(=O)/C(=C/c2cccc(Cl)c2)Sc2ccc(C(=O)N3CCCC3)cc21 | inactive |
| O=C(O)c1ccc(N2C(=O)CC(N3C(=O)/C(=C/c4ccc(Cl)cc4)SC3=S)C2=O)cc1 (configuration not stated) | inactive |
| CC1CCN(c2c(NCc3ccc(C(=O)N4CCN(C5CCCCC5)CC4)cc3)c(=O)c2=O)CC1 | inactive |
| Cc1cccc(NC(=O)c2sc3nc(-c4ccccc4)cn3c2C)n1 | inactive |
| Cc1cc[n+](CC(=O)c2ccc(NC(=O)c3ccccc3)cc2)cc1 | inactive |
| COc1cccc(N2CCN(C(=S)NCc3ccco3)CC2)c1 | inactive |
| COc1ccc(OC)c(-c2cc(C(=O)Nc3ccc(F)cc3F)no2)c1 | inactive |
| N#Cc1nc(COc2ccc(Br)cc2)oc1NCCCn1ccnc1 | inactive |
| Cc1cc(C)c2sc(N(CCCN(C)C)C(=O)COc3ccc(Cl)cc3)nc2c1 | inactive |
| COc1ccc2nc(N(CCN(C)C)C(=O)/C=C/c3cccs3)sc2c1 | inactive |
| CN(C)CCN(C(=O)C1=COCCO1)c1nc2ccc(Cl)cc2s1 | inactive |
| Cc1cccc(CSCCNC(=O)COc2ccc(Cl)cc2)c1 | inactive |
| COc1ccccc1C1CN(c2ccc(F)cc2F)N=C1c1cccs1 (configuration not stated) | inactive |
| Cc1ccc(S(=O)(=O)N2CCOCC2)cc1NC(=O)CSc1nc(N)cc(=O)[nH]1 | inactive |
| C=CCN1C(=O)C(O)(CC(=O)c2c(C)n[nH]c2C)c2cc(Br)ccc21 (configuration not stated) | inactive |
| Cc1nc(N=Nc2ccc(O)cc2)n[nH]1 | inactive |
| O=C(Cn1cc(/C=C\[N+](=O)[O-])c2ccccc21)Nc1ccccc1 | inactive |
| Cc1cc(C)nc(/N=C(\N)Nc2ccc(SC(F)F)cc2)n1 | inactive |
| CC(C)(C)n1nc2c(c1NC(=O)Cc1cccs1)CSC2 | inactive |
| CC1(NC(=O)NCCCCCCNC(=O)NC2(C)CCS(=O)(=O)C2)CCS(=O)(=O)C1 (configuration not stated) | inactive |
| Nc1ncnc2nc(SCC(=O)Nc3cccc(C(F)(F)F)c3)[nH]c12 | inactive |
| O=C(Nc1ccc2[nH]c(=S)sc2c1)Nc1ccccc1F | inactive |
| Clc1ccc(Cn2cccc2C2=NCCO2)cc1 | inactive |

| SMILES | outcome |
| --- | --- |
| c1cnc2nc(-c3ccc4c(c3)OCO4)cn2c1 | inactive |
| CN1CCN(c2nc(Nc3ccc(F)cc3)nc(Nc3ccc(F)cc3)n2)CC1 | inactive |
| COc1ccc(S(=O)(=O)N[C@H](C(=O)N2CC[C@@]3(O)CCCC[C@H]3C2)c2ccccc2)cc1 | inactive |
| CCN(CC)CCOC(=O)c1cc(Cl)c(N)cc1OC | inactive |
| O=C(/C=C/c1ccc(O)cc1)c1ccccc1 | inactive |
| CCc1c(C)n([O-])c2c([n+]1=O)CCCCC2 | inactive |
| COc1ccc(N(CC(=O)N2c3ccccc3CC2C)S(=O)(=O)c2c(C)noc2C)cc1 (configuration not stated) | inactive |
| N#Cc1c(/N=C/c2cccs2)sc2c1CCCCC2 | inactive |
| Cc1cc(C)cc(CSc2nnc(C)c(=O)[nH]2)c1 | inactive |
| COc1cccc(CNC(=O)C2CCN(S(=O)(=O)c3ccc(C)cc3)CC2)c1 | inactive |
| CC(=O)NC(c1ccc(Cl)cc1Cl)c1ccc2cccnc2c1O (configuration not stated) | inactive |
| Cc1ccc(Cn2c(=N)c(C(=O)NCCN3CCOCC3)cc3c(=O)n4ccccc4nc32)cc1 | inactive |
| COc1cc2[nH]c(=O)n(Cc3ccc(C(=O)N4CCC(N5CCCCC5)CC4)cc3)c(=O)c2cc1OC | inactive |
| O=C(c1cc2c(s1)-c1ccccc1OC2)N1CCc2ccccc2C1 | inactive |
| CNC[C@@H](CC1CCCCC1)NC[C@H](CC(C)C)NCCc1cccc(C(F)(F)F)c1 | inactive |
| CS(=O)(=O)N1CC(C(=O)NC2CC2)Oc2ccc(Cl)cc21 (configuration not stated) | inactive |
| CCCSc1nc2cc(OC)c(OC)cc2c(=N)n1CCCN1CCOCC1 | inactive |
| CC(C)(C)NC(=O)c1ccc2c3c(cccc13)CC2 | inactive |
| O=C(CSc1nnnn1C1CCCCC1)N1CCCC1 | inactive |
| COCCn1nnnc1C(c1cccc(OC)c1OC)N1CCN(C2CCCCC2)CC1 (configuration not stated) | inactive |
| CC(C)OC(=O)c1cccc(C(=O)Oc2ccc(Br)cc2)n1 | inactive |
| CCOc1ccc(Cl)cc1/C=N/O | inactive |
| O/N=C/C1=C(Cl)c2ccccc2CC1 | inactive |
| CCOC(=O)Cn1c(=O)oc2cc(S(=O)(=O)NCC3CCCO3)ccc21 (configuration not stated) | inactive |
